# Screening results deposited in PubChem by The Scripps Research Institute Molecular Screening Center.
# MITF inh = MITF inhibitors, primary screen, biochemical, AlphaScreen, human; Microphthalmia-associated transcription factor (Homo sapiens), O75030; inhibition, % at 2.6 µM; 650,000 compounds, 0.91% hits; AlphaScreen MITF homodimerization, bead proximity signal; in the data active means inhibition above about 50%;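 further: 0% = vehicle wells with protein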
# GPR151 ag = activators of human GPR151, primary screen, cell-based, PathHunter beta-arrestin, luminescence. 650,000 compounds, 1% hits. G-protein coupled receptor 151 (Homo sapiens), Q8TDV0. activation, % at 11.2 µM. PathHunter beta-arrestin GPR151 cells; in the data active means activation above about 4.9%;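 further: 0% = median of compound wells and 100% = cells with positive control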
# FBW7 activator = FBW7 E3 ligase activators, primary screen, biochemical, AlphaScreen, human; AlphaScreen FBW7–phospho-cyclin E peptide binding, activator screen; normalized activity (activation), % at 26.1 µM; 650,000 compounds, 0.13% hits; in the data active means normalized activity above about 1.9%;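 further: purified mutant Fbw7 with reduced substrate affinity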
# Target sequence (Q969H0 whole entry, looked up): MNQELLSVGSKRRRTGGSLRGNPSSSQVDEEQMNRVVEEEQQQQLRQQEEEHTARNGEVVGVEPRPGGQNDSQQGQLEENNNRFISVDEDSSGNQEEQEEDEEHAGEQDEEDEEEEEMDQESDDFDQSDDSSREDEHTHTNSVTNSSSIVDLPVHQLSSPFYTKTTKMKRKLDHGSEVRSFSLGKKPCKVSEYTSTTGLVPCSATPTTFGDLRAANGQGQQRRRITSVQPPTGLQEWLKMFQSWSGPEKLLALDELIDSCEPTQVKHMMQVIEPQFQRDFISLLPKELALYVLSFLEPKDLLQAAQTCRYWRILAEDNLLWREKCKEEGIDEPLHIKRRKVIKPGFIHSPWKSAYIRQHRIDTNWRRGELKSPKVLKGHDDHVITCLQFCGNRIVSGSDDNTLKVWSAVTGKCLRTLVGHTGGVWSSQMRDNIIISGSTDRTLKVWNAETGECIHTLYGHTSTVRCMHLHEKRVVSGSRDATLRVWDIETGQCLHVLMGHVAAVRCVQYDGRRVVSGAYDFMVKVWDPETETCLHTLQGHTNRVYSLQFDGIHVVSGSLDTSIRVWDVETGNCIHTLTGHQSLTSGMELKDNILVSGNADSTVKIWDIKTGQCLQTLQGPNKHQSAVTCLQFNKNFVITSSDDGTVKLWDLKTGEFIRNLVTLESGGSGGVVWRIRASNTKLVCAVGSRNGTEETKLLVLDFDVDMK
# TEAD-YAP block = TEAD-YAP interaction inhibition, primary screen, TEAD-YAP interaction inhibitor project, luminescence, HEK-TIYL cells; TEAD-Gal4/YAP UAS-luciferase luminescence; inhibition, % at 9.12 µM; 640,000 compounds, 1.4% hits; AID 1259422, 2018; in the data active means inhibition above about 32%;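 further: 0% = median of test compound wells and 100% = reference inhibitor wells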
# * hit, by the source's call. Rows were chosen to be rich in hits. Some 3.5% of all compounds tested hit in one or more screens of this group.
SMILES,MITF inh,GPR151 ag,FBW7 activator,TEAD-YAP block
Cn1cc(OCc2ccc(F)cc2)c(=O)cc1C(=O)NC1CCN(Cc2ccccc2)CC1,6,0,0,10
COc1ccc(O)c(C2NC(=O)NC(C)=C2C(=O)OC(C)C)c1 (stereo not drawn),3,0,0,-14
COC(=O)c1cccc(NC2=CC(C)(C)CC(=O)C2)c1,-8,0,0,-3
O=C(c1cccc(F)c1)N1CCN(Cc2ccccc2[N+](=O)[O-])CC1,22,-1,0,2
CCOc1c(Cl)cc(C(=O)OCC(=O)N2c3ccccc3NC(=O)C2(C)C)cc1OC,14,-1,0,32*
COc1ccc2occ(C(=O)c3oc4ccc(Cl)cc4c3N)c2c1,-10,-1,0,57*
COC(=O)C1=CN(C(C)C)C=C(C(=O)OC)C1c1ccccc1Br,3,-1,2,-9
N#C/C(=C\c1cccc2ccccc12)c1nc(-c2ccc([N+](=O)[O-])cc2)cs1,-10,1,0,3
COc1ccc(OC)c(/C=C2/C(=O)ON=C2C)c1,46,0,0,-4
CCc1nc(SCC(=O)NCc2cccs2)c2c(C)c(C)sc2n1,4,0,8.1*,-6
Cc1cc2c(N3CCN(c4ccccn4)CC3)ncnc2s1,19,1,0,41*
CCOC(=O)Nc1ccc2c(c1)N(C(=O)CCCl)c1ccccc1C=C2,2,0,1,-1
Oc1c(C(Nc2nccs2)c2ccccn2)ccc2cccnc12 (stereo not drawn),43,1,0,76*
CCn1c(SCC(=O)Nc2ccc(NC(C)=O)cc2)nnc1-c1cccs1,8,2,0,1
Cc1ccc(NC(=O)c2ccc(Cl)cc2Cl)nc1,-4,-4,0,35*
COc1ccc(OC)c(CC(=O)N2CCc3nc(N4CCCCC4)[nH]c(=O)c3C2)c1,-2,1,0,50*
c1cc(Cn2ccnc2)cc(Nc2nccc(-c3cncc(N4CCOCC4)c3)n2)c1,-5,1,-1,87*
Brc1cccc(/C=N/n2cnnc2)c1,13,0,0,91*
CN(C)c1ccc(Nc2nc(NCC3CCCO3)c3ccccc3n2)cc1 (stereo not drawn),60*,0,-1,19
Cc1ccc(SCc2ccc(C(=O)N3CCOCC3)cc2)cc1,5,-3,1,-21
Cc1ccc(NC(=O)C(=O)NCC2CCCN2S(=O)(=O)c2cccs2)cc1C (stereo not drawn),-9,1,0,-5
Cc1ccc(O)c(C(=O)c2cnn(-c3ccccc3[N+](=O)[O-])c2)c1,-15,-1,0,-7
Cc1ccc(S(=O)(=O)N/N=C/c2ccccc2O)cc1,-11,1,0,2
c1ccc2sc(Nc3nc4ccccc4s3)nc2c1,-12,0,0,-67
Cc1cccc(/C=N\NC(=O)c2ccc([N+](=O)[O-])cc2)c1O,-7,-1,-1,62*
SMILES,MITF inh,GPR151 ag,FBW7 activator,TEAD-YAP block
Cc1ccccc1-n1[nH]c(C)c(/C=N/NC(=O)C(=O)N/N=C/c2c(C)[nH]n(-c3ccccc3C)c2=O)c1=O,52*,0,-1,3
Cc1cc(C(=O)COC(=O)c2ccccc2O)c(C)n1Cc1cccs1,-4,0,0,89*
CCC(O)C1CCN(C(=O)c2cc(COc3ccc4ncccc4c3)on2)CC1 (stereo not drawn),-2,1,0,50*
Cc1ccc(CN2C(=O)C3C(C(=O)Nc4ccc(C)c(Cl)c4)C4C=CC3(O4)C2C(=O)NC2CCCC(C)C2C)cc1 (stereo not drawn),0,0,0,4
CCc1ccc(N(CC(=O)NC(C)(C)C)C(=O)CCC(=O)Nc2cc(C)ccn2)cc1,-6,0,0,-9
OC[C@H]1O[C@@H](n2cnc3c(NCc4ccco4)ncnc32)[C@H](O)[C@@H]1O,0,1,0,74*
COc1cccc(/C=C/C(=O)Nc2cc(C)nn2-c2nc3ccccc3[nH]2)c1,12,-2,1,-15
COc1cc(C2C3=C(CC(C)(C)CC3=O)Nc3c2ccc2ccccc32)cc(Br)c1O (stereo not drawn),-3,1,0,60*
CC(=O)c1cccc(NC(=O)C(C)N2C(=O)C3C4C=CC(C5CC45)C3C2=O)c1 (stereo not drawn),12,0,0,7
CC(=O)c1ccc(C(=O)Nc2nc3c(s2)CCCC3)cc1,4,-1,0,65*
O=C(NC1CC1)c1ccc(-c2nc(NC3CC3)c3ncn(-c4ccccc4)c3n2)cc1,-14,0,0,33*
CC1=Nc2cc(C(=O)NCCN(C)C)ccc2Sc2ccc(Cl)cc21,-6,0,0,56*
COc1ccc(C(=O)Oc2ccc(NC(=O)Cc3nn(C)c(=O)c4ccccc34)cc2)cc1,-7,0,0,-4
COc1ccc(-c2nc(-c3cccs3)no2)cc1,-4,-5,0,75*
CCOC(=O)c1ccc(-c2ccc(/C=C3\C(=O)N(c4ccc(S(N)(=O)=O)cc4)N=C3C(F)(F)F)o2)cc1,-4,-1,0,-77
O=C(Nc1nc2ccc3ccccc3c2s1)C1CC1,7,2,0,16
COc1ccccc1CCNc1nc(CN2CCC(C(N)=O)CC2)nc2ccccc12,0,0,0,2
O=C(/C=C/c1ccccc1)c1c(O)c2ccccc2[nH]c1=O,5,1,0,4
CCCOC(=O)C1=C(C)NC2=C(C(=O)CC(c3ccc(OC)c(OC)c3)C2)C1c1cccc(Cl)c1 (stereo not drawn),8,0,1,35*
Cc1ncn(-c2ccc(Nc3ncc4cccc(-c5ccn(C)n5)c4n3)cc2)n1,38,-1,1,62*
O=C(Nc1cccs1)Nc1ccccc1NC(=O)c1ccccc1F,11,0,0,-39
c1ccc(Nc2nc(Nc3nccc4ccccc34)nc3c2ncn3-c2ccsc2)cc1,3,-1,0,-10
O=C(CC12CC3CC(CC(C3)C1)C2)Nc1ccc2oc(-c3ccncc3)nc2c1,7,-1,0,-2
O=C(Nc1ccc2c(c1)CN(C(=O)c1ccco1)CC2)c1cccc2ccccc12,3,0,0,45*
COc1ccccc1NC(=O)C1=C(C)Nc2nc(-c3ccccc3)nn2C1c1ccncc1 (stereo not drawn),16,-1,0,-5
SMILES,MITF inh,GPR151 ag,FBW7 activator,TEAD-YAP block
CCCc1sc(N2CCN(c3ccc([N+](=O)[O-])cc3)CC2)nc1-c1ccccc1,-1,-1,0,-4
C[n+]1ccccc1NCCCN1CCOCC1,-4,-1,3.8*,3
CN1C(=O)/C(=C\C=C\c2ccco2)SC1=S,82*,1,-1,-1
COc1ccc(Nc2ncnc3sc4c(c23)CCC4)cc1O,5,-1,0,37*
Cc1cc(C(=O)CSc2nnc3ccccn23)c(C)n1Cc1ccccc1,1,-3,0,64*
CNc1nc(-c2ccc3c(c2)CC(C)N3S(C)(=O)=O)cs1 (stereo not drawn),-2,-1,0,44*
O=C(c1ccccc1F)N1CCN(c2cc(N3CCCC3)c(F)cc2[N+](=O)[O-])CC1,23,0,0,18
NC(=O)c1ccccc1OCC(=O)Nc1cccc(C(F)(F)F)c1,-1,0,0,-70
